Experiment [1] is described as follows: inhibitors of TNFa-induced NFkB p65 translocation, primary screen, imaging, HUVEC, MLSMR starter and 10KST1 sets (AID 438;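 active means inhibition above 20% together with a positive visual image hit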;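 further: compound added about 3h40 before a 20 min TNFalpha stimulation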;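 on inhibition: signal is the nuclear over cytoplasmic p65 intensity ratio per well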). Particulars: HUVEC TNFa-induced p65 nuclear translocation; cell count: measured here: nuclei count (cytotoxicity indicator), at 2.08 µM; inhibition: at 2 µM, stronger effect = higher value, 0% TNFa-plus-vehicle, 100% no-TNFa wells.
Experiment [2] can be described thus: reduction of polyQ htt aggregates in cells – imaging, exon1htt(103Q)mCFP cells, high-content imaging, primary screen (AID 483;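 active means visual image review flags a hit and inhibition of aggregation exceeds 20%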;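 further: compound exposure lasted 3 days before fixation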;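 on nuclei count: percent of the per-plate median nuclei count of sample wells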). The following applies: exon1htt(103Q)mCFP cell line, aggregate imaging, at 2 µM; inhibition of aggregation: stronger effect = higher value; nuclei count: measured here: cell count, toxicity.
A short description of experiment [3]: endothelial E-selectin expression blockers – imaging, HUVEC, immunofluorescence, MLSMR starter and 10KST1 sets, primary screen (AID 487;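 active means visually confirmed hit in the image check and inhibition above 20%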;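 on inhibition: signal is fraction of cell area covered by stained E-selectin grains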;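 on nuclei count: 100% = median nuclei count of all wells on the same plate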). The following applies: HUVEC TNFalpha-induced E-selectin immunofluorescence imaging, at 2 µM; inhibition: stronger effect = higher value; nuclei count: measured here: cell number, toxicity.
For experiment [4], the target named is Voltage-gated potassium channel subunit beta-2 (Rattus norvegicus) (UniProt P62483). As to the kind of experiment: inhibitors of rat Kvbeta2 reductase activity – biochemical, NADPH fluorescence, primary screen (AID 622;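 active means fluorescence slope higher than the sample average by over 3 SD, cut at about -0.22 in these data, passing the limit was not always enough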;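 further: slope of raw intensity against log time taken from 70 to 1610 s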). The following applies: recombinant KvBeta, 4-cyanobenzaldehyde reduction, at 10 µM, stronger effect = higher value.
Chain of Voltage-gated potassium channel subunit beta-2 (Rattus norvegicus) (P62483 whole entry, looked up): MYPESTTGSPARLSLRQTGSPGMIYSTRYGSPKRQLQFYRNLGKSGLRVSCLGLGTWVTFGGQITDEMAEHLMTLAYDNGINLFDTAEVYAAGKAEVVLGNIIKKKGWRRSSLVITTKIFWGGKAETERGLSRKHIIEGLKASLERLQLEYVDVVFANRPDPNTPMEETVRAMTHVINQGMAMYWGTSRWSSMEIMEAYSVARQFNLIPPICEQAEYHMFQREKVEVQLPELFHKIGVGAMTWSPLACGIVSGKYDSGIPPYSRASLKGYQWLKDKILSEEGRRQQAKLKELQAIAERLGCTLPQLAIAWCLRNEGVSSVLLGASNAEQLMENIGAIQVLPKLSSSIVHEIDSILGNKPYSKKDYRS
Experiment [5] has the same target. As to the kind of experiment: enhancers of rat Kvbeta2 NADPH turnover – biochemical, NADPH fluorescence, primary screen (AID 623;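 active means NADPH fluorescence slope more negative than the mean of all samples by about 3 SD, 99.7% confidence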;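 further: fluorescence intensity change per second fitted from 20 to 320 s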). Particulars: Recombinant KvBeta, NADPH fluorescence decrease slope, 10 min; at 10 µM; stronger effect = lower value.
The target in experiment [6] is Alpha-2C adrenergic receptor (Homo sapiens) (UniProt P18825). Description: compounds altering alpha2C-coupled GIRK flux – cell-based, HEK293 alpha2C/GIRK1/2, thallium flux, primary screen (AID 624).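 Further: slope of fluorescence ratio to pre-addition baseline per second over 15 to 24 s.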 Particulars: thallium flux BTC fluorescence, at 10 µM, actives lie on both sides.
Chain of Alpha-2C adrenergic receptor (Homo sapiens) (P18825 whole entry, looked up): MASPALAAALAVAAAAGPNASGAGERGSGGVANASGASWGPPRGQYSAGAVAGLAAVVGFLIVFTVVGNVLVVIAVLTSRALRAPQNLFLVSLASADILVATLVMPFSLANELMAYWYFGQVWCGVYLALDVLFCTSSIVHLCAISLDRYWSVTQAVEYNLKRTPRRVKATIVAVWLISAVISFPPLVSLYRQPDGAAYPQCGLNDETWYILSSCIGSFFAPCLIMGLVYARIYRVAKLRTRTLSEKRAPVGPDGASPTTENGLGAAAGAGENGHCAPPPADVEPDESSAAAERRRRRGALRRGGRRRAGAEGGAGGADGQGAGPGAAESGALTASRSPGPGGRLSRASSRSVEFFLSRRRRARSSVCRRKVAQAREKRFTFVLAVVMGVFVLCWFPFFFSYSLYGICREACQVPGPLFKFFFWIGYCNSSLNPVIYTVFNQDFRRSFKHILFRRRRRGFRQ
The nature of experiment [7]: blockers of RIG-like receptor reporter activation – cell-based, Sendai virus stimulus, luciferase, 10K MLSCN set, TLR/RLR signaling modifier project, primary screen (AID 602276;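 active means inhibition at or above 50% at 10 µM; inactive means inhibition below 50%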;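 further: firefly luciferase from ISG56 promoter only with Renilla not read in this screen; 0% = Sendai virus plus DMSO and 100% = medium plus DMSO without virus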). Particulars: HEK293 RL24 IRF3 luciferase reporter, at 10 µM, stronger effect = higher value.
Experiment [8] is described as follows: TLR3 IRF3 reporter activation blockers – cell-based, poly I:C stimulus, luciferase, 10K MLSCN set, primary screen (AID 602277;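 active means inhibition of the reporter signal at or above 50%; inactive means inhibition below 50%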). The following applies: HEK293-TLR3 RL24 IRF3 luciferase reporter, at 10 µM, stronger effect = higher value.

The record followed here is PubChem BioAssay.

Molecules are shown by their SMILES. Activity calls are given as the source filed them.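 How the source made its calls, unless noted: active means fluorescence slope after compound addition differing from the mean of all screened samples at 99.7% confidence, in either direction; inactive means the rest.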

On to `COc1ccc(CCNC(=O)CCN2C(=O)C3CC=CCC3C2=O)cc1OC` (stereo not drawn), for which the cell count in experiment [1] turned out to be 308. Besides, the inhibition in experiment [1] was -1.1% (inactive); in experiment [3], -53.4% (inactive); in experiment [7], 3.55% (inactive); in experiment [8] it was -2.15% (inactive). Besides, the inhibition of aggregation in experiment [2] was -8.1% (inactive). Further, the nuclei count in experiment [2] was found to be 83.4%; in experiment [3] it was 103%. In experiment [4], the fluorescence slope is -0.605 (inactive). Moreover, the NADPH fluorescence slope in experiment [5] was -1.9e-06 (inactive). Moreover, the slope in experiment [6] was 0.00675 (inactive).

For the compound `CC1Cn2c(nnc2-c2ccc(F)cc2)S1` (stereo not drawn), the cell count in experiment [1] came out at 741. The inhibition in experiment [1] is -17.7% (inactive); in experiment [3], -40% (inactive); in experiment [7], -1.17% (inactive); in experiment [8], 28.5% (inactive). Also, in experiment [2], the inhibition of aggregation is -26.8% (inactive). Besides, the nuclei count in experiment [2] turned out to be 119%; in experiment [3], 101%. For the same compound, the fluorescence slope in experiment [4] was -0.583 (inactive). Further, in experiment [5], the NADPH fluorescence slope is -2.2e-05 (inactive). The slope in experiment [6] was 0.00604 (inactive).

Take `COc1ccc(-c2[nH]nc3c2C(c2ccncc2)C(C#N)=C(N)O3)cc1` (stereo not drawn): the cell count in experiment [1] was found to be 441. The inhibition in experiment [1] was 6% (inactive); in experiment [3], -6.7% (inactive); in experiment [7], 6.11% (inactive); in experiment [8] it was 99% (active). Moreover, the inhibition of aggregation in experiment [2] is 2.5% (inactive). Besides, the nuclei count is 113% in experiment [2] and 100% in experiment [3]. In addition, in experiment [4], the fluorescence slope is -0.31 (inactive). In addition, the NADPH fluorescence slope in experiment [5] was -4.4e-05 (inactive). Also, the slope in experiment [6] was 0.00483 (inactive).

As for `CC(C(=O)Nc1ccccc1-c1ccccc1)N1CCOCC1` (stereo not drawn), the cell count in experiment [1] worked out at 555. The inhibition in experiment [1] was -17.7% (inactive); in experiment [3] it was -27.4% (inactive); in experiment [7], 3.12% (inactive); in experiment [8] it was 86.4% (active). For the same compound, the inhibition of aggregation in experiment [2] was 5.4% (inactive). Further, the values for the nuclei count in experiment [2] and in experiment [3] were 89.4% and 127%, respectively. Besides, in experiment [4], the fluorescence slope is -0.527 (inactive). Moreover, the NADPH fluorescence slope in experiment [5] was -6.7e-05 (inactive). Further, the slope in experiment [6] is 0.00481 (inactive).

In the case of `Cc1ccc(-c2nc3cc(NC(=O)C(C)C)ccc3o2)cc1C`, the cell count in experiment [1] was 709. The inhibition in experiment [1] is -5% (inactive); in experiment [3], -160% (inactive); in experiment [7] it was 19.2% (inactive); in experiment [8], 12.7% (inactive). Besides, the inhibition of aggregation in experiment [2] is -7.4% (inactive). The nuclei count in experiment [2] turned out to be 99.3%; in experiment [3] it was 122%. Moreover, in experiment [4], the fluorescence slope is -0.453 (inactive). In addition, the NADPH fluorescence slope in experiment [5] was 2.2e-05 (inactive). In addition, the slope in experiment [6] is 0.00605 (inactive).

As to `COc1cccc(CNC(=O)C2CCN(C(=O)N(C)C)CC2)c1`, the cell count in experiment [1] came to 569. The inhibition in experiment [1] is 8.3% (inactive); in experiment [3], -15.7% (inactive); in experiment [7] it was 11.6% (inactive); in experiment [8], 32.8% (inactive). The inhibition of aggregation in experiment [2] was -46.5% (inactive). For the same compound, the nuclei count in experiment [2] was determined as 52.8%; in experiment [3] it was 109%. The fluorescence slope in experiment [4] is -0.345 (inactive). The NADPH fluorescence slope in experiment [5] was -6.9e-05 (inactive). In addition, in experiment [6], the slope is 0.00563 (inactive).

For `CCOC(=O)c1ccc2[nH]c(C)c(CN3CCN(C)CC3)c(=O)c2c1`, the cell count in experiment [1] was found to be 332. For the same compound, the inhibition was 6.1% (inactive) in experiment [1], 20.8% (inactive) in experiment [3], -4.42% (inactive) in experiment [7] and 21.9% (inactive) in experiment [8]. Also, in experiment [2], the inhibition of aggregation was 11.1% (inactive). In addition, the nuclei count in experiment [2] turned out to be 89.7%; in experiment [3] it was 112%. Moreover, the fluorescence slope in experiment [4] was -0.471 (inactive). Besides, the NADPH fluorescence slope in experiment [5] was -4e-05 (inactive). Besides, the slope in experiment [6] is 0.00513 (inactive).

For `O=c1[nH]c2sc3c(c2c2nncn12)CCCC3`, the cell count in experiment [1] was 420. Also, the inhibition in experiment [1] is 11.2% (inactive); in experiment [3], -112% (inactive); in experiment [7], 7.28% (inactive); in experiment [8], -10% (inactive). The inhibition of aggregation in experiment [2] is 13.5% (inactive). For the same compound, the nuclei count in experiment [2] came out at 108%; in experiment [3], 111%. In experiment [4], the fluorescence slope was -0.499 (inactive). Further, the NADPH fluorescence slope in experiment [5] was -0.000261 (inactive). In addition, in experiment [6], the slope was 0.00486 (inactive).
